Measured values: the supplement of paper PMC3334620
In all, about 33,000 sequences were measured (“E-score (-0.5 to 0.5)”: median about -0.035, highest 2% from about 0.35 on). What follows is part of a selection rich in the highest values, with near analogues and random picks from the rest.

Each sequence was assayed against T1, Pdr3 (UniProt P33200) (assay: PBM E-score (8-mer binding enrichment) (E-score (-0.5 to 0.5)); higher = stronger / more preferred TF binding). Conditions: protein concentration: 200 nM; construct: GST-full length.
T1 sequence: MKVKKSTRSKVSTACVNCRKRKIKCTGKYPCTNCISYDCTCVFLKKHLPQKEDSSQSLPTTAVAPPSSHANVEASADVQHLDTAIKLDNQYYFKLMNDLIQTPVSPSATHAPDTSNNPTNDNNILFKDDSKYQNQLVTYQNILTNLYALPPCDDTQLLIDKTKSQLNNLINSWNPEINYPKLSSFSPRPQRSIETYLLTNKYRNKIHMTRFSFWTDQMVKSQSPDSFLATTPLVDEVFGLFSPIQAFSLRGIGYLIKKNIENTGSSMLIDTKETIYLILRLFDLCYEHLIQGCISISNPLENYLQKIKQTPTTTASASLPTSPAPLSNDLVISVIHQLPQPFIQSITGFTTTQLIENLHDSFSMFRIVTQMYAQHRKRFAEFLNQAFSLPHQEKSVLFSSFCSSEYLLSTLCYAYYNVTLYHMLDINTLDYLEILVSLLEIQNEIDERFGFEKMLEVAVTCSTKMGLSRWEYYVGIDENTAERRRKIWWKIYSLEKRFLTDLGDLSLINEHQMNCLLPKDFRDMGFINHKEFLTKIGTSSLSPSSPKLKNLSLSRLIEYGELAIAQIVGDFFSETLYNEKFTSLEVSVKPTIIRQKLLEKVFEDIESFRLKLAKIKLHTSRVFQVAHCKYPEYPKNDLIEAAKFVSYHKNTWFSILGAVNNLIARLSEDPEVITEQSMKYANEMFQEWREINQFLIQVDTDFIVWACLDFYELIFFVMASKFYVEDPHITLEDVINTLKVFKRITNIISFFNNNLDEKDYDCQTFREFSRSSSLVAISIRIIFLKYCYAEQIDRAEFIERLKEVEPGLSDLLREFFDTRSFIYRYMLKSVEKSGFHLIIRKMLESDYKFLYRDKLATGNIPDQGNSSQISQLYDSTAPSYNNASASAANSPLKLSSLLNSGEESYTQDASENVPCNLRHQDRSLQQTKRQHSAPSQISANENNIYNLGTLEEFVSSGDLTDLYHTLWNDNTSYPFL
Method in brief: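 Universal all-10-mer Agilent arrays, double-stranded by primer extension on fresh or once-stripped slides, were probed with about 100-200 nM GST-tagged yeast transcription factors made by PURExpress. Fluorescent anti-GST detected bound protein, and masliner normalised the scans. E-scores from the Universal PBM Analysis Suite were given to each ungapped eight-base word pooled with its reverse complement.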
AATCCGTC was tested, and the “PBM E-score” value was 0.314. In the case of AACTGTAC, the “PBM E-score” value is reported as -0.229. For CGCGAGGA, the “PBM E-score” value was 0.135. AGGAACAG was tested, and the “PBM E-score” value was -0.195. For GATACGGC, the “PBM E-score” value was 0.014. CATTCCCG was tested, and the “PBM E-score” value was 0.274. With GCTACTGA the “PBM E-score” value was 0.00622. With CTCGGAGA the “PBM E-score” value was 0.312. For AGTGGTTG, the “PBM E-score” value was -0.00222. In the case of CGGGTTCC, the “PBM E-score” value is reported as 0.414. In the case of GGGAATGA, the “PBM E-score” value is reported as 0.219. For CAGATCCC, the “PBM E-score” value was 0.0667. For AATTCGAA, the “PBM E-score” value was -0.148. For CGCGGGTA, the “PBM E-score” value was 0.363. With AACTCGAC the “PBM E-score” value was 0.0587. In the case of CGGCCTAC, the “PBM E-score” value is reported as 0.158. CAAACGGG was tested, and the “PBM E-score” value was 0.184. In the case of CATAAAGG, the “PBM E-score” value is reported as -0.0331. For CTGGAAGC, the “PBM E-score” value was -0.322. With GGGAAAGA the “PBM E-score” value was 0.0836. For ACTCCGTA, the “PBM E-score” value was 0.13. ATGGAACA was tested, and the “PBM E-score” value was -0.0996. AAGACCAA was tested, and the “PBM E-score” value was -0.0835. ACTCCGCC was tested, and the “PBM E-score” value was 0.343. In the case of AAATTCCC, the “PBM E-score” value is reported as 0.144. For AACGGATT, the “PBM E-score” value was 0.334. With TAGGGAAA the “PBM E-score” value was -0.15. In the case of AGCAGATC, the “PBM E-score” value is reported as -0.0743. In the case of GACGGAGA, the “PBM E-score” value is reported as 0.322. In the case of CTCCGGGA, the “PBM E-score” value is reported as 0.399. For GCTGCAAA, the “PBM E-score” value was -0.0739. With CGGGACAC the “PBM E-score” value was 0.245. With ACAACGGG the “PBM E-score” value was 0.221. With AAAATGAG the “PBM E-score” value was -0.188. With CGCGGTCA the “PBM E-score” value was 0.307. GTCGGAGA was tested, and the “PBM E-score” value was 0.173. CACTGGTC was tested, and the “PBM E-score” value was -0.078. With CCGAAAGC the “PBM E-score” value was 0.136. For CCCCGGAC, the “PBM E-score” value was 0.33. In the case of CCACATTC, the “PBM E-score” value is reported as 0.0586. In the case of AACGCAAT, the “PBM E-score” value is reported as 0.115. For CGCGGGCC, the “PBM E-score” value was 0.379. For CCCGCGCC, the “PBM E-score” value was 0.265. For CAGCGGAC, the “PBM E-score” value was 0.176. TCGACCGA was tested, and the “PBM E-score” value was 0.0776. With CGGATACA the “PBM E-score” value was 0.364. With AACCGGGA the “PBM E-score” value was 0.243. With CCTAGAAG the “PBM E-score” value was -0.146. For CTCGGACC, the “PBM E-score” value was 0.359. GTTCCTGA was tested, and the “PBM E-score” value was -0.0384. In the case of CCATTCCC, the “PBM E-score” value is reported as 0.101. In the case of ACGCTGGG, the “PBM E-score” value is reported as -0.0598. In the case of TGGCGTAA, the “PBM E-score” value is reported as -0.263. With AGCCGGCA the “PBM E-score” value was 0.339. In the case of AGTTCCAG, the “PBM E-score” value is reported as -0.0101. CTGGAAAA was tested, and the “PBM E-score” value was 0.144. With GACCGGAA the “PBM E-score” value was 0.401. In the case of CAAGGTAC, the “PBM E-score” value is reported as -0.25. For CGCCTTGC, the “PBM E-score” value was -0.0202. For ACTCTATG, the “PBM E-score” value was 0.0265. In the case of ATTCCGCA, the “PBM E-score” value is reported as 0.379. With CCCGGATA the “PBM E-score” value was 0.34. For AGTGACTA, the “PBM E-score” value was -0.132. With CGCATCAC the “PBM E-score” value was -0.0776. ATCCGCGC was tested, and the “PBM E-score” value was 0.309. For TAGGGTGA, the “PBM E-score” value was 0.00768. With ACCACGGC the “PBM E-score” value was 0.135. With AAACTTAG the “PBM E-score” value was -0.216. CGACGGAA was tested, and the “PBM E-score” value was 0.439. In the case of AAAACTAC, the “PBM E-score” value is reported as 0.179. For CGCGCGGC, the “PBM E-score” value was 0.373. With CCGGCCGG the “PBM E-score” value was 0.472. For AGGCTTTC, the “PBM E-score” value was -0.203. With GGCGGACA the “PBM E-score” value was 0.185. With CGTTCGAG the “PBM E-score” value was -0.0996. With GCAGCTCC the “PBM E-score” value was 0.144. GGCGGACC was tested, and the “PBM E-score” value was 0.357. With ATTTGCAG the “PBM E-score” value was -0.0031. For CCCATGGA, the “PBM E-score” value was -0.0126. With CTTATCCA the “PBM E-score” value was -0.00809. GCGTAGCA was tested, and the “PBM E-score” value was 0.0185. In the case of CCGGAATA, the “PBM E-score” value is reported as 0.437. For CATCCCGG, the “PBM E-score” value was 0.431. GCAACGGA was tested, and the “PBM E-score” value was 0.413. In the case of CCGTCCCG, the “PBM E-score” value is reported as 0.371. With CCTCCGCG the “PBM E-score” value was 0.445.
